From PubChem BioAssay
Calls of active or inactive are those of the source.

Legend:
[1] = compound effects on lung adenocarcinoma cell viability – A549, calcein-AM fluorescence, 48 h, basal, profiling panel (AID 1162); details: higher = more signal
[2] = compound effects on differentiated 3T3-L1 adipocyte viability – cell-based, 3T3-L1 adipocytes, calcein-AM fluorescence, 48 h, basal, profiling panel (AID 1163); details: 3T3-L1 adipocytes viability, higher = more signal
[3] = compound effects on hepatocellular carcinoma cell viability – HepG2, calcein-AM fluorescence, 48 h, basal, profiling panel (AID 1164); details: higher = more signal
[4] = compound effects on multiple myeloma cell viability – MM1S, calcein-AM fluorescence, 48 h, basal, profiling panel (AID 1165); details: higher = more signal;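 further: viability of MM1S multiple myeloma cells under basal unstimulated conditions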
[5] = calcein-AM signal in unstimulated myeloma cells – cell-based, calcein-AM fluorescence, 48 h, PK04 Diversity Set, profiling panel (AID 1166); details: RPMI8226 myeloma viability, higher = more signal;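 further: cells grown under basal conditions without added stimulus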
[6] = JC-1 mitochondrial signal, unstimulated HepG2 cells – cell-based, JC-1 fluorescence, 24 h, 100 nL compound, profiling panel (AID 1167); details: HepG2 mitochondrial potential, higher = more signal
[7] = JC-1 mitochondrial signal, unstimulated adipocytes – cell-based, JC-1 fluorescence, 3T3-L1 adipocytes, 24 h, 100 nL compound, profiling panel (AID 1168); details: JC-1 mitochondrial fluorescence, higher = more signal, called active from +8 up or from −8 down
[8] = JC-1 mitochondrial signal, unstimulated myeloma cells – cell-based, JC-1 fluorescence, RPMI8226, 24 h, 100 nL compound, profiling panel (AID 1169); details: JC-1 mitochondrial potential fluorescence, higher = more signal
[9] = JC-1 mitochondrial signal, unstimulated MM1S myeloma – cell-based, JC-1 fluorescence, 24 h, 100 nL compound, profiling panel (AID 1170); details: MM1S mitochondrial potential, higher = more signal
[10] = resazurin metabolic signal in A549 cells – cell-based, resazurin fluorescence, 24 h, PK04 Diversity Set, profiling panel (AID 1171); details: A549 viability, higher = more signal, called active from +8 up or from −8 down
Further: test concentration not given here.

Structure (SMILES) | z-score [1] | z-score [2] | z-score [3] | z-score [4] | z-score [5] | z-score [6] | z-score [7] | z-score [8] | z-score [9] | z-score [10]
COC(=O)[C@@]1(Cc2ccccc2N=[N+]=[N-])N=C(c2ccc(OCCCO)cc2)O[C@H]1c1ccccc1N=[N+]=[N-] | -1.53 | 0.342 | -5.52 | -3.65 | -4.04 | -1.63 | -0.0913 (inactive) | -1.13 | -2.92 | -2.94 (inactive)
COCCOC(=O)N1C(=O)[C@@]2(c3cc(C#Cc4ccc(OC)cc4)ccc31)[C@H](c1ccc(O)cc1)N1[C@H](c3ccccc3)[C@H](c3ccccc3)OC(=O)[C@H]1[C@@H]2C(=O)N1CCCCCCC1 | 0.403 | 0.703 | -0.261 | -1.08 | -1.29 | -0.902 | 1.18 (inactive) | -0.464 | -0.414 | -0.0155 (inactive)
COCCOC(=O)N1C(=O)[C@@]2(c3cc(C#CCCO)ccc31)[C@H](c1ccccc1OCCO)N1[C@H](c3ccccc3)[C@H](c3ccccc3)OC(=O)[C@H]1[C@@H]2C(=O)Nc1nc2ccccc2s1 | 0.148 | -0.676 | 0.169 | -1.11 | -0.813 | -3.28 | -0.192 (inactive) | -0.417 | -0.998 | 0.854 (inactive)
CCC[C@@H]1C[C@@]1(CCC)[C@@H](NC(=O)OCc1ccccc1)c1ccc(-c2ccccc2)cc1 | -1.15 | -1.15 | 0.0422 | -0.625 | -1.43 | -0.862 | 0.258 (inactive) | -0.325 | -1.19 | 2.39 (inactive)
CC(C)C(=C=CC[C@H](O)c1cccc(OCCO)c1)C[C@H](O)c1cc(Cl)cc(Cl)c1O | -0.105 | -0.903 | 0.142 | -1.67 | 0.205 | 0.00345 | 0.375 (inactive) | -0.527 | -0.826 | 1.01 (inactive)
CC(C)OC(=O)C=C1C[C@@H](c2ccc(C(F)(F)F)cc2)O[C@@H](c2ccc(C(F)(F)F)cc2)O1 | 0.944 | -0.168 | 0.114 | -2.49 | -1.51 | -0.393 | 0.958 (inactive) | -0.478 | -1.02 | 0.452 (inactive)
CCC(CC)C(O)C1C=CC2C(=O)N(c3ccccc3)C(=O)C2N1Nc1ccc(C(C)C)cc1 (stereo not given) | -0.0442 | 0.667 | 0.0413 | -0.393 | -0.842 | -1.68 | 0.261 (inactive) | -0.0785 | 0.299 | -1.32 (inactive)
CCCC[C@@H](O)C1=C(COc2ccccc2)C[C@H]2C(=O)N(C)C(=O)[C@H]2[C@H]1CO | 0.683 | 0.0659 | 1.54 | 0.196 | 0.131 | 1.11 | 0.56 (inactive) | 0.547 | -2.03 | -0.703 (inactive)
O=C(NCC(F)(F)F)[C@@H]1c2ccccc2C(=O)N(Cc2ccccc2C(F)(F)F)[C@H]1c1ccc(CO)cc1 | 0.215 | -0.484 | 0.0606 | 0.0756 | -0.328 | 0.277 | -1.07 (inactive) | 0.0161 | -0.894 | 0.456 (inactive)
C[N+](C)(C)CCCCCCNC(=O)[C@H]1C[C@H]2C(=O)NCC(=O)N2[C@H]1c1ccc(O)cc1 | -0.93 | -0.313 | -0.799 | -1.17 | -0.121 | -1.71 | -0.159 (inactive) | 0.0729 | -0.235 | 0.14 (inactive)
CC1CC/C=C\[C@H]2OC34C=CCN(c5ccc(Cl)cc5)C(=O)[C@H]3N(CCCCCO)C(=O)[C@]4(C)C2C(=O)O1 (stereo not given in full) | -0.0287 | -0.607 | 0.843 | 0.743 | -0.381 | -0.197 | -0.0396 (inactive) | -0.909 | 1.27 | -0.194 (inactive)
O=C1O[C@@H](c2ccccc2)[C@@H](c2ccccc2)N2[C@@H](c3ccc(O)cc3)[C@]3(C(=O)Nc4ccc(C#CC5(O)CCCCCC5)cc43)[C@@H](C(=O)NC[C@H](O)c3ccccc3)[C@H]12 | -0.0476 | 0.264 | -0.181 | -2.14 | -1.31 | -2.14 | -1.16 (inactive) | -0.66 | -0.279 | 0.119 (inactive)
CO[C@H]1O[C@H](CO)[C@@H](OC(=O)Nc2ccc3c(c2)OCO3)[C@H](OC(=O)c2cc3ccccc3[nH]2)[C@H]1OC(=O)c1cc2ccccc2[nH]1 | 0.603 | 0.477 | 0.463 | -1.98 | 1.11 | -2.54 | 1.27 (inactive) | -0.31 | -1.29 | -3.63 (inactive)
COc1ccc(CCNC(=O)[C@@H]2c3ccccc3C(=O)N(Cc3cc(C(F)(F)F)cc(C(F)(F)F)c3)[C@H]2c2ccc(CO)cc2)cc1 | 1.64 | 1.58 | 1.17 | -1.4 | -0.35 | 1.61 | -0.497 (inactive) | -0.0116 | 0.29 | 0.349 (inactive)
COc1ccc([Si](C)(C)[C@H]2[C@H](CCn3cc([C@H](O)c4ccccc4)nn3)O[C@@]3(C(=O)N(Cc4ccc(N5C(=O)c6cccc7cccc5c67)cc4)c4ccccc43)[C@@H]2C)cc1 | 0.332 | -0.488 | 1.02 | -0.702 | -0.74 | 1.58 | -0.526 (inactive) | -0.296 | 0.516 | -1.26 (inactive)
COC(=O)c1c2oc(c1C(=O)OC)C(=O)N(C)Cc1cn(nn1)C[C@H](Cc1ccccc1)NC(=O)N[C@H](CO)CC2 | -0.145 | 0.129 | -0.0951 | 0.273 | -0.743 | -0.649 | -0.164 (inactive) | 0.256 | -0.31 | -0.213 (inactive)
O[C@@H](Cc1ccccc1)[C@@H](/C=C/C1CC1)N(CC#Cc1ccccc1)Cc1cccc(Cl)c1 | 0.136 | -0.166 | 0.891 | -0.217 | -0.0958 | -0.549 | 0.274 (inactive) | 0.256 | -1.16 | 2.89 (inactive)
O=C1OCC=C[C@H]2OC34C=CCN(c5ccc(Cl)cc5)C(=O)[C@H]3N(CCO)C(=O)[C@@H]4[C@@H]12 (stereo not given in full) | 0.667 | 0.0916 | 0.781 | 0.0654 | 0.714 | -0.365 | -0.803 (inactive) | 0.0649 | 0.596 | -0.27 (inactive)
NCCCCCCNC(=O)[C@@H]1C[C@@H]2C(=O)N[C@@H](CCCCN)C(=O)N2[C@@H]1c1cccc(OCCO)c1 | 0.892 | -0.452 | 0.514 | 0.835 | 0.986 | 0.0199 | 0.759 (inactive) | -0.639 | -0.451 | 0.551 (inactive)
[N-]=[N+]=NCc1ccccc1[C@H]1OC(c2ccc(OCCCO)cc2)=N[C@@]1(CCS(=O)(=O)c1ccccc1)C(=O)NCC(O)CO (stereo not given in full) | -0.257 | 0.538 | 0.0325 | -0.381 | 0.429 | -1.57 | 0.466 (inactive) | -0.221 | -1.78 | -0.317 (inactive)
C=CCOC(=O)[C@H]1[C@@H]2C(=O)O[C@@H](c3ccccc3)[C@@H](c3ccccc3)N2[C@@H](c2ccc(OCCOC(=O)[C@@H]3C[C@@H]4C(=O)N5CCC[C@H]5C(=O)N4[C@@H]3c3ccc(O)cc3)cc2)[C@]12C(=O)Nc1ccc(I)cc12 | -0.455 | 0.276 | 0.018 | 0.0967 | -0.0749 | -1.24 | 0.88 (inactive) | -0.655 | -1.37 | -0.273 (inactive)
C=C(/C(=C/C[C@H](OC(C)=O)c1ccccc1OCCO)c1cc(C(=O)OC)ccc1OC)C(C)C | -0.297 | 1.77 | -0.644 | -1.2 | -1.75 | 1.14 | 1.16 (inactive) | 0.0903 | 1.08 | 0.0515 (inactive)
